Bioassay records deposited in PubChem BioAssay by National Center for Advancing Translational Sciences (NCATS).
HP1b chromo inh – blocks HP1-beta chromodomain binding to methylated histone tails | AID 540317 | 390,000 compounds, 0.56% hits | Potency, µM (top dose mostly 114 µM), most hits filed as inhibitors | AlphaScreen HP1-beta / biotin-H3K9me3 peptide binding | P83916; further: nearly all actives have a fitted effect of over 70% in size
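HP1-beta protein (50 nM final) preincubated 30 min at room temperature with biotinylated H3(1-18)K9me3 peptide (50 nM) in PBS pH 7.4, 0.01% Tween-20, then compound added for 30 min. AlphaScreen streptavidin donor/nickel chelate acceptor beads (10 ug/mL final), 30 min dark, luminescence read.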
Sfp PPTase inh – blocks B. subtilis Sfp PPTase activity | AID 1490 | Potency, µM, usual class: inhibitors | Biochemical Sfp PPTase activity, qHTS | Q9F4F7 | 310,000 compounds, 3.5% hits;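 further: the enzyme is Sfp with the accession as filed and its product quenches rhodamine fluorescence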
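Fluorescence-quenching assay: 15 nM Sfp-PPTase preincubated 15 min at room temperature with compound, then 5 uM rhodamine-CoA and 12.5 uM BHQ-2-labelled YbbR peptide added. Fluorescence (ex 525/em 598 nm) read at start and after 30 min; difference gives rate.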
JMJD2A Tudor inh – blocks the human JMJD2A Tudor domain | O75164 | AlphaScreen JMJD2A-Tudor / H3K4me3 peptide binding | Potency, µM (titrated, usually from 114 µM), usual class: inhibitors | 390,000 compounds, 4.4% hits | AID 504339; further: nearly all actives have a fitted effect of over 50% in size
PLK1 PBD inh – PLK1 (human) polo-box domain binding inhibition | 360,000 compounds, 2.8% hits | Plk1 PBD binding of FITC phosphopeptide, fluorescence polarization | Potency, µM, most hits filed as inhibitors; further: series mostly up to about 57 µM; nearly all actives have a fitted effect of over 65% in size
BAZ2B inh – BAZ2B (human) inhibition; Potency, µM (titrated, usually from 114 µM), actives largely listed as inhibitors; AlphaScreen BAZ2B-H3K14Ac peptide displacement; AID 504333; 360,000 compounds, 4.4% hits; further: nearly all actives have a fitted effect of over 60% in size
Target sequence (Q9UIF8 whole entry, looked up): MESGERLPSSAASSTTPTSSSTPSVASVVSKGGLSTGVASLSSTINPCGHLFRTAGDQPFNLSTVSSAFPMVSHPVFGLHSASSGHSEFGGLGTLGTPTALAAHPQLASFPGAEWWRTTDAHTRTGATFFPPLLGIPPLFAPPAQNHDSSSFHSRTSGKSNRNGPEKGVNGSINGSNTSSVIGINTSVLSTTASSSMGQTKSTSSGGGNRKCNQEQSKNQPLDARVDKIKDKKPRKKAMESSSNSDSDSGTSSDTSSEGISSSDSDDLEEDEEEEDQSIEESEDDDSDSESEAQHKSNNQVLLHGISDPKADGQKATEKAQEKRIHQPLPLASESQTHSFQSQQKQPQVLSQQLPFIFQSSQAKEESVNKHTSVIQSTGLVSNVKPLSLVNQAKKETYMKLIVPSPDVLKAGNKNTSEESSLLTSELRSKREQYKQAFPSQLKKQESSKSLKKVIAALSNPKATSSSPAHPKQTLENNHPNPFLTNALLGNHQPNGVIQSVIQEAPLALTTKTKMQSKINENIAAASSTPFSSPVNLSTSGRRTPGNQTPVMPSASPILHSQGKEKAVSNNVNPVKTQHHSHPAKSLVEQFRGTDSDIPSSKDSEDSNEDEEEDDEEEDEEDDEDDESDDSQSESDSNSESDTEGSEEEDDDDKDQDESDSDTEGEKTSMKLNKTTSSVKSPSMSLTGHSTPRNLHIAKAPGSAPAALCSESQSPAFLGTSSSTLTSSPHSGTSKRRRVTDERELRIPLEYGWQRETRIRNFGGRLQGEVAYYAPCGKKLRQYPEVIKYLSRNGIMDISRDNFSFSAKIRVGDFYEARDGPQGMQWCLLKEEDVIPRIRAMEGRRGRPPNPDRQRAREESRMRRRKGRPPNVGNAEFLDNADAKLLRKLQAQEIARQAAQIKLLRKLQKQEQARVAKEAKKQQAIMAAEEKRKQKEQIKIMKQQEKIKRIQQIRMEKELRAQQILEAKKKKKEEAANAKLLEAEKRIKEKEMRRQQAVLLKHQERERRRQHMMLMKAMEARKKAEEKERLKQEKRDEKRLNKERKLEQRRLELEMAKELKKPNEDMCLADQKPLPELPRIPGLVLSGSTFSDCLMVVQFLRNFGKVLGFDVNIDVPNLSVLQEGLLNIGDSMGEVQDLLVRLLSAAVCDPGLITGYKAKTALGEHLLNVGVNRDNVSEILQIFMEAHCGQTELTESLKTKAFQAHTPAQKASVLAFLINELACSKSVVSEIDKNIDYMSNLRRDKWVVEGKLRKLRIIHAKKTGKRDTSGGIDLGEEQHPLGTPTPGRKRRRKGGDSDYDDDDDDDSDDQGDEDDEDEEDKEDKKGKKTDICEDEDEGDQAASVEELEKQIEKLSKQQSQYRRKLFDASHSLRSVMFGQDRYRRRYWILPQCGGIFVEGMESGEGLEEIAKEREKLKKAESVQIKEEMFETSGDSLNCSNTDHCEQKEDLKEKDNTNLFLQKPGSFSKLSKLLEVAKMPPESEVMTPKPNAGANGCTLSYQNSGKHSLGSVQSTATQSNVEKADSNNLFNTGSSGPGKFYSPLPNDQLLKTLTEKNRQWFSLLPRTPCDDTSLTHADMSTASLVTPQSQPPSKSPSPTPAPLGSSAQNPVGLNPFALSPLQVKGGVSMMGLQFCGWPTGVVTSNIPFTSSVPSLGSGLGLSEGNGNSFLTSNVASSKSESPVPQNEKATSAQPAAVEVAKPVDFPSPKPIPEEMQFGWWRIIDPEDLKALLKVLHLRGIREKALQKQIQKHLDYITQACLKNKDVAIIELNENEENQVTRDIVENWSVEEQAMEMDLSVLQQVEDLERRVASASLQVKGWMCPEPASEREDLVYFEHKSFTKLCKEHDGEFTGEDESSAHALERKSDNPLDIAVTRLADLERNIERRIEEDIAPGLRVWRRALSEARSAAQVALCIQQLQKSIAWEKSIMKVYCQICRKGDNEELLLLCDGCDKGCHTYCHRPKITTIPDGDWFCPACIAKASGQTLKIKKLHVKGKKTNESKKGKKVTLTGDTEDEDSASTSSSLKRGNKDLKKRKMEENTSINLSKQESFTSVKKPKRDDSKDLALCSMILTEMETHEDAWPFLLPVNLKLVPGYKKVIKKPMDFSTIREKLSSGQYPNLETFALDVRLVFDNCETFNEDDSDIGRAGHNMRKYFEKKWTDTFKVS
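In this displacement format the biotinylated H3(5-23) peptide acetylated at Lys14 serves as ligand at 50 nM, with BAZ2B at 50 nM in PBS pH 7.4 containing 0.01% Tween-20. Donor and acceptor beads are 10 ug/mL final.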
G9a inh – blocks human histone lysine methyltransferase G9a | G9a H3K9 monomethylation, AlphaScreen, 2 h | Potency, µM (top dose mostly 102 µM), most hits filed as inhibitors | 350,000 compounds, 8.8% hits | AID 504332; further: nearly all actives have a fitted effect of over 75% in size
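AlphaScreen detection with an anti-monomethyl H3K9 antibody quantified product after a 2 h room-temperature reaction containing 500 nM biotinylated H3K9 peptide, 20 µM SAM and 20 nM enzyme, which had been preincubated 15 min with compound.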
Of the large screens only hits and unclear results are named; the others gave an inactive call. Sampled rows, rich in hits. Any-hit rate of the full collection: about 12%. The call rests on the fitted dose curve; in most records, active means well fitted curve in the direction sought with a large enough effect; inconclusive means small, poorly fitted or top-dose-only effect, or another doubt; inactive means no such curve, though single readings can be large; an effect the other way counts as inactive or inconclusive.

Cc1cccc(OCC(=O)Nc2ccccc2C(=O)OCc2cc(=O)n3ccsc3n2)c1	none (no result: Sfp PPTase inh, PLK1 PBD inh)
COc1cc(OC)c(/C=N/n2c(C3CCCCC3)n[nH]c2=S)c(OC)c1	JMJD2A Tudor inh 4µM, G9a inh 1.3µM
O=C(c1ccccc1)N1CCN(CCc2ccccn2)CC1	none
O=C(CSc1nc(N2CCOCC2)nc(N2CCOCC2)n1)Nc1cccc(C(F)(F)F)c1	none
Cc1cc(N2CCN(C)CC2)ccc1NC(=O)c1ccc(-c2ccc(Cl)cc2)o1	HP1b chromo inh inconclusive, JMJD2A Tudor inh 39.8µM, BAZ2B inh 35.5µM, G9a inh 31.6µM (no result: Sfp PPTase inh)
COc1ccc(NC(=O)C2CCCN(S(C)(=O)=O)C2)c(OC)c1 (configuration not stated)	none
CCCCOc1ccc(CN2CCCCC2)cc1	none
COc1ccc(Cc2nnc(NN)[nH]c2=O)cc1OC	Sfp PPTase inh 45µM, JMJD2A Tudor inh 2.5µM, BAZ2B inh 4µM
C=CC[n+]1c(/C=C2\C=Cc3cc(C)ccc3N2CC)ccc2ccccc21	HP1b chromo inh inconclusive, JMJD2A Tudor inh 50µM, BAZ2B inh 35µM, G9a inh 28µM
CCC1=NN2C(=N)/C(=C\c3cccn3-c3ccc(Cl)cc3)C(=O)N=C2S1	PLK1 PBD inh inconclusive, BAZ2B inh inconclusive
O=C(CNC(=O)c1ccco1)OCc1cccc(Cl)c1	G9a inh 50µM
Cc1ccc(NC(=O)CCC(=O)NNS(=O)(=O)c2ccc(Cl)cc2)cc1C	none
CCOC(=O)N/N=C/C=C/c1ccccc1[N+](=O)[O-]	JMJD2A Tudor inh inconclusive, PLK1 PBD inh 21.2µM
S=c1[nH]nc(COc2ccccc2)n1C1CCCCC1	JMJD2A Tudor inh 50.1µM, G9a inh 2.51µM
O=C(CCN1C(=O)/C(=C\c2cccs2)SC1=S)Nc1ccc(C(=O)O)cc1	JMJD2A Tudor inh inconclusive, G9a inh inconclusive
O=C(Cc1cccc(NC(=O)C2CCCN(C(=O)C3CCCC3)C2)c1)Nc1cccc(C(=O)N2CCCCC2)c1 (configuration not stated)	none (no result: Sfp PPTase inh, BAZ2B inh, G9a inh)
COc1ccc(Br)cc1C(=O)N/N=C/c1ccc([N+](=O)[O-])cc1	none
N[C@@H](C(=O)O)c1ccc(C(=O)O)cc1	none (no result: HP1b chromo inh, JMJD2A Tudor inh, PLK1 PBD inh, BAZ2B inh, G9a inh)
C=CCNC(=O)CSc1cc([N+](=O)[O-])cc(S(=O)(=O)Cc2ccccc2)c1	Sfp PPTase inh inconclusive, PLK1 PBD inh inconclusive, G9a inh inconclusive
CCCCCC(=O)Nc1nc(C)c(-c2csc(Nc3ccccc3OCC)n2)s1	Sfp PPTase inh inconclusive, JMJD2A Tudor inh inconclusive, G9a inh inconclusive
Nc1c(O)ccc2c1C(=O)c1ccccc1C2=O	HP1b chromo inh 16µM, JMJD2A Tudor inh inconclusive, BAZ2B inh 25µM, G9a inh 2.5µM
COc1ccc(N2C(=O)CC(NC3CC3)C2=O)cc1 (configuration not stated)	none
CCc1ccc(C(=O)CSc2nc3ccccc3c(=O)[nH]2)cc1	none
Clc1ccc(CN2CCC(Cc3ccccc3)CC2)cc1	HP1b chromo inh inconclusive, Sfp PPTase inh inconclusive, JMJD2A Tudor inh 20µM, BAZ2B inh 32µM, G9a inh 4.5µM
Brc1c(CSc2nncn2-c2ccccc2)nc2ncccn12	G9a inh 56µM
N#Cc1c(NC(=O)CSc2ncc(-c3ccccc3)n2CC2CCCO2)sc2c1CCCC2 (configuration not stated)	JMJD2A Tudor inh inconclusive, BAZ2B inh inconclusive, G9a inh 11.2µM
O=C(N/N=C/C=C\c1ccco1)c1cccnc1	Sfp PPTase inh 32µM, G9a inh 28µM
Brc1ccc(CSc2nccn2-c2ccccc2)cc1	HP1b chromo inh inconclusive, JMJD2A Tudor inh 56.2µM, BAZ2B inh 39.8µM, G9a inh 44.7µM
O=C(NNc1ccccc1[N+](=O)[O-])NC1CCCCC1	G9a inh 50.1µM
CCc1ccc(NC(=O)C2CCN(S(=O)(=O)c3c(C)noc3/C=C/N(C)C)CC2)cc1	none
Cc1cc(N2CC(C)OC(C)C2)nc2ccccc12 (configuration not stated)	PLK1 PBD inh 27µM
